POLI inh: blocks human DNA polymerase iota activity; Q9UNA4; Pol iota fluorescent replication assay, 10 min; Potency, µM (titrated, usually from 115 µM), inactives show at the highest dose activity, negative = inhibition, hits mostly inhibitors; 390,000 compounds, 1% hits; AID 588590; note: potency is the fitted concentration of half-maximal effect
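Fluorescent replication assay read twice, at 0 min and 10 min after adding 50 nM (final) substrate. Enzyme (10 nM) and compounds were first incubated 15 min at room temperature; enzyme-free buffer wells were negative controls.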
Pol beta inh: blocks human DNA polymerase beta activity. Potency, µM (doses to about 114 µM), inactives show at the highest dose activity change, negative = inhibition, usual class: inhibitors. Pol beta primer extension/strand displacement, fluorescence kinetic. P06746. 340,000 compounds, 1.3% hits; note: potency is the fitted concentration of half-maximal effect; % is set by controls: 0 for no effect and ±100 for the full control effect
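10 nM enzyme + cpd, 15 min RT; start with substrate 50 nM final; read 0 min and after 10 min RT. Corrected, normalized data; 4-parameter Hill curve fit.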
PI5P4Ka inh: blocks human PI5P4K alpha kinase activity | P48426 | PI5P4Kalpha enzyme, ADP-Glo luminescence, 60 min; stronger effect = lower value | max response, % | 330,000 compounds, 1.2% hits | AID 652105; active = max response of -50% or lower; inconclusive = between -30% and -50%; inactive = -30% or higher; note: value at the top dose of about 77 µM; % is set by controls: 0 for no effect and ±100 for the full control effect
Target sequence (P48426 whole entry, looked up): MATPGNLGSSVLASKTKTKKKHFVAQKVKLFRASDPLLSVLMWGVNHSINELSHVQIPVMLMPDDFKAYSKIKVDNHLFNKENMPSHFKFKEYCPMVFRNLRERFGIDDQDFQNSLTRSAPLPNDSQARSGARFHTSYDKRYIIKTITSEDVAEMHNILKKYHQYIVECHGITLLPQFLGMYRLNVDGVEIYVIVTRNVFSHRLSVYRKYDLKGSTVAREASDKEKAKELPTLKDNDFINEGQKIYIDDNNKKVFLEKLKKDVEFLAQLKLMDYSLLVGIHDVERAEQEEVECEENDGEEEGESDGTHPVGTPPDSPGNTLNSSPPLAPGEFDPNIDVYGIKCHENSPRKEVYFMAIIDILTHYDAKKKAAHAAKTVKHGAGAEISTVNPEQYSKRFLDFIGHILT
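Luminescence from ADP-Glo served as readout of PI5P4Kalpha activity in a qHTS format. Reaction: enzyme, substrate, compound, ATP at 5 microM final, 60 min at RT.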
Pol kappa inh: blocks human DNA polymerase kappa activity | Q9UBT6 | purified Pol kappa, fluorescent DNA synthesis assay, 10 min | Potency, µM (series often up to 107 µM), inactives show at the top dose activity, negative = inhibition, hits mostly inhibitors | 400,000 compounds, 0.53% hits | AID 588579; note: potency is the fitted concentration of half-maximal effect; % is set by controls: 0 for no effect and ±100 for the full control effect
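Enzyme at 10 nM met test compounds for 15 min at room temperature. Substrate addition (50 nM final) began the reaction, which was monitored by fluorescence at 0 and 10 min.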
12-LOX inh: inhibitors of human 12S-lipoxygenase ALOX12; AID 1671190; Potency, µM (top dose mostly 108 µM), inactives show top-dose activity change, negative = inhibition, most hits filed as inhibitors; P18054; purified 12hLO, xylenol orange hydroperoxide absorbance; 580,000 compounds, 1.1% hits; note: potency is the fitted concentration of half-maximal effect; % is set by controls: 0 for no effect and ±100 for the full control effect
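Purified human 12hLO (150 nM final) in 25 mM Hepes, 0.01% Triton X-100, pH 7.0 was preincubated 15 min at room temperature with compound. Then 40 uM arachidonic acid was added, 30 min. Hydroperoxide was read by Fe-XO absorbance ratio 573/405 nm.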
Pol eta inh: inhibitors of human DNA polymerase eta; 390,000 compounds, 1.2% hits; Potency, µM (doses to about 114 µM), for inactives: at the highest dose activity change, negative = inhibition, usual class: inhibitors; AID 588591; recombinant Pol eta, fluorescent DNA replication assay; note: potency is the fitted concentration of half-maximal effect; % is set by controls: 0 for no effect and ±100 for the full control effect
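Fluorescent replication assay: 50 nM final substrate added after a 15 min room-temperature compound preincubation with 10 nM enzyme. Signal taken at 0 min and again at 10 min.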
The depositor's hits bear a star; i = inactive; u = inconclusive; x = not tested or not shown; ! = not confirmed by another sample; [ ] = another dose, or the depositor's remark. Only some compounds are listed: those with a hit (about 2.9% of all), similar ones and a draw of the others. Unless noted, calls come from the whole dose curve; as a rule, active = well fitted inhibition curve with a large enough effect; inconclusive = small, poorly fitted or top-dose-only effect, or another doubt; inactive = no such curve, though single readings can be large or run the other way.

SMILES | POLI inh | Pol beta inh | PI5P4Ka inh | Pol kappa inh | 12-LOX inh | Pol eta inh
CN(Cc1ccccc1)C(=O)c1c[nH]c2ccc(S(=O)(=O)Nc3ccccc3F)cc2c1=O | -31.6% | 25.1µM* | x | u | u | u
COc1ccc(CNC(=O)c2ccc3nc(Cc4ccccc4F)oc3c2)c(OC)c1 | x | x | x | x | -27.5% | x
S=c1sscc1-c1ccccc1 | 57.1% | x | 6.8 | -6.8% | 5.62µM* | -21.1%
CC(=O)c1c(C)nc(C2CC2)nc1SCC(=O)NC(C)C12CC3CC(CC(C3)C1)C2 (centres undefined) | x | x | x | x | -8.8% | x
O=C(CCNc1ccc(F)cc1)c1cc2ccccc2o1 | 98.4% | 3.5% | -8.6 | -1.0% | u | -15.4%
NC(=O)c1ccsc1NS(=O)(=O)c1ccc([N+](=O)[O-])cc1 | x | x | x | x | 14.1µM* | x
COc1cc(/C=C2\CCC(C3CCCC3)C2=O)ccc1OCCC(C)C (centres undefined) | x | x | x | x | -16.1% | x
CCC1(N2CCN(S(=O)(=O)c3ccc4c(c3)CCCC4)CC2)CCN(C(=O)C(C)C)C1 (centres undefined) | x | x | x | x | 22.4µM* | x
CCOC(=O)c1cnc(SCC(=O)Nc2cccc(Br)c2)nc1N | x | x | x | x | 4.7% | x
CCOP(=O)(OCC)c1nc(-c2ccc(C)cc2)oc1NCc1cccnc1 | x | x | x | x | -25.4% | x
Cc1ccc(S(=O)(=O)N2CCCCC2)cc1NC(=O)Cn1ncc(Cl)c(Cl)c1=O | u | x | -52.4* | 3.7% | -6.6% | 56.2µM*
COc1ccc(OC)c(C2Nc3c(Cl)ccc(C(=O)O)c3C3C=CCC32)c1 (centres undefined) | 52.7% | 0.9% | -8.3 | -13.0% | -14.3% | -8.1%
COc1ccc2cc3c(N)nn(C(=O)c4ccc(OC)c(OC)c4)c3nc2c1 | -2.6% | 15.8µM* | x | -6.7% | -20.1% | u
COc1ccccc1NC(=O)CC1Sc2ccccc2NC1=O (centres undefined) | x | x | x | x | -13.6% | x
O=C(O)C1C2C=CC(C2)C1C(=O)Nc1ccccc1Br (centres undefined) | -11.1% | 89.1µM* | -12.0 | -3.5% | -25.6% | u
CCOc1ccc(/C=C/C(=O)c2cc(Br)ccc(=O)c2O)cc1 | u | u | u | u | 28.2µM* | u
CC(NC(=O)/C(C#N)=C\c1cccc(Oc2ccccc2)c1)c1ccccc1 (centres undefined) | x | x | x | x | 8.9% | x
O=C(CCC1CCCC1)NCc1ccc(CN2CCCC2)cc1 | x | x | x | x | 8.8% | x
CCc1cc(=O)n(CC(=O)N2CCCCC2C)c(-c2ccccc2)n1 (centres undefined) | x | x | x | x | 21.0% | x
COC(=O)CCCCCCCCCC[N+]1(C)CCCCC1 | 0.6% | -13.5% | -8.9 | -10.6% | u | -14.7%
CCOC(=O)C(=O)Nc1ccc(S(=O)(=O)Nc2nccc(C)n2)cc1 | x | x | 2.2 | x | -22.2% | u
Cn1ccc(-c2ccccc2)n1 | 35.1% | 36.4% | 2.5 | -2.6% | 0.0% | -5.9%
Cc1ccc2c(c1)-c1nc3ccccc3cc1/C2=C\c1cccnc1 | x | x | x | x | 5.3% | x
CCCOc1ccc(C2CC(=O)Nc3c2c(=O)nc(SCc2ccc(F)cc2)n3C)cc1 (centres undefined) | x | x | x | x | 0.3% | x
O=c1c2ccccc2sn1-c1ccc(F)cc1 | u | x | -88.7* | -2.3% | u | 5.3%
SMILES | POLI inh | Pol beta inh | PI5P4Ka inh | Pol kappa inh | 12-LOX inh | Pol eta inh
CCn1c(=O)c2c(n3c(=S)[nH]nc13)-c1ccccc1CC21CCCCC1 | 24.6% | 17.9% | -5.1 | -5.0% | 14.1µM* | -26.9%
CN(C)C(=O)C1CCN(c2oc(-c3ccco3)nc2C#N)CC1 | x | x | x | x | 2.8% | x
Cc1nc(C)c(-c2csc(Nc3ccc(N)cc3)n2)s1 | -6.4% | -27.8% | -0.1 | -16.3% | 1.9% | -21.9%
Cc1ccc(CSCC(=O)N/N=C/c2ccc(OCC(=O)Nc3ccc(C)cc3)cc2)cc1 | u | 10µM* | 10.5 | -27.2% | 0.0% | u
COCCN1CCC2(C1)CN(C)c1ccc(C(=O)Nc3ccccc3)cc12 (centres undefined) | x | x | x | x | 21.7%[176 µM] | x
COc1ccc(/C=N/NC(=O)c2cccnc2)cc1CN1CCCc2ccccc21 | 35.3% | 1.2% | -9.5 | -19.0% | 13.8% | -17.2%
NC(=O)C(Sc1ccccc1)c1ccccc1 (centres undefined) | x | x | x | x | 20.5% | x
CN(C)C/C=C/C(=O)Nc1cccc(-c2c[nH]c3ncnc(Oc4ccc(NC(=O)CC(=O)Nc5ccc(F)cc5)cc4F)c23)c1 | u | x | -50.3* | -5.7% | x | -8.0%
CCOC(=O)c1ccc(CC(=O)c2ccc(O)cc2O)o1 | 0.4% | 28.6% | -8.8 | -15.6% | 5.5% | -7.5%
COc1ccc(C(=O)/C(=C/O)N=Nc2ccc(F)cc2)cc1 | 21.8% | -1.7% | -10.4 | 1.1% | 11.2µM* | -7.8%
CCN(CC)c1ccc(-c2sc(Nc3ccccc3)n[n+]2-c2ccc(F)cc2)cc1 | u | -21.5% | -17.6 | -14.9% | u | -8.1%
CCCOc1ccc(/C=N/NC(=O)CSc2ccccn2)cc1OC | 18.2% | 79.4µM* | 3.5 | -22.4% | 269.8% | -12.4%
FC(F)(F)c1cccc(N2CCC(N=CN3CCCCCC3)=N2)c1 | -11.9% | 9.1% | -1.0 | -11.6% | u | 89.1µM*
C#CCOCCOCCOCCNc1nc(N2CCN(C(=O)CCCCCCCCCCNC(=O)[C@H](CCCCN)n3cc(CCO)nn3)CC2)nc(N2CCN(C(=O)CCCCCCCCCCNC(=O)[C@H](CCCN=C(N)N)n3cc(C[C@@H](C)CC)nn3)CC2)n1 | u | x | -65.7* | u | x | 79.4µM*
Cc1cccc(Nc2nnc(SC/C(O)=C(\C#N)c3nc4ccccc4[nH]3)s2)c1 | -5.0% | u | -54.1* | -17.8% | u | u
O=C(COC(=O)CSc1cccc2cccc(Cl)c12)Nc1ncc(C(F)(F)F)cc1Cl | u | u | -3.4 | u | 28.2µM* | u
Cc1ccc(NC(=O)c2ccc(C(C)(C)C)cc2)c(C(=O)c2ccccc2)c1 | x | x | x | x | 2.5% | x
CCc1ccccc1NC(=O)c1n[nH]c(=O)c2ccccc12 | x | x | x | x | 0.1% | x
COc1cc(Nc2c3ccccc3nc3ccccc23)cc(OC)c1OC | u | 14.1µM* | -7.6 | -5.7% | -12.6% | -7.1%
CCC(=O)N1CCc2cc(Br)cc(S(=O)(=O)N3CCCC(C(=O)Nc4cccc(Cl)c4C)C3)c21 (centres undefined) | 6.0% | 7.2% | x | 10.4% | -17.1% | -12.7%
O=C(CSc1nc2ccccc2n1CCc1ccccc1)N1CCOCC1 | 0.4% | 1.1%[57.1 µM] | 1.7 | -14.4% | -9.6% | -20.5%
CCCc1c(C)c2ccc(OCc3ccccc3)cc2oc1=O | x | x | x | x | 4.1% | x
C/C=C\C(=O)Nc1cccc(C2=NOC3(C2)C[C@H](C(N)=O)N(C(=O)/C=C/CC)C3)c1 (some centres undefined) | 12.9% | 31.7% | 10.6 | -1.1% | u | 2.9%
C=CCn1c(-c2ccc3ncccc3c2)n[nH]c1=S | 13.8% | 30.0% | -29.2 | 16.6% | 28.2µM* | -4.5%
O=C(NCc1ccco1)c1cc2c(s1)CSC2 | u | 14.1µM* | x | 11.2µM* | x | 20µM*
Cc1nc2ccccc2nc1SCC(=O)NC(C)c1ccccc1 (centres undefined) | x | x | x | x | -12.3% | x
CC(C)N1CCc2c(sc(NC(=O)c3cc4cc([N+](=O)[O-])ccc4s3)c2C(N)=O)C1 | 26.4% | -22.2% | u | -27.1% | u | -19.1%
